Data reported in article PMC4336329 (PLoS ONE, 2015).
Out of some 310,000 compounds screened, about 14,000 (4.5%) showed an effect of 50% or more. The effect is printed as a negative number. Many of the other results were omitted from the sample, so strong results are more common in it than they were.

biological target: human ether-à-go-go-related gene (hERG) potassium channel (human, UniProt Q12809); experiment: primary screen, population patch clamp on CHO cells stably expressing hERG; higher = less effect of the substance
Sequence (Q12809 whole entry, looked up): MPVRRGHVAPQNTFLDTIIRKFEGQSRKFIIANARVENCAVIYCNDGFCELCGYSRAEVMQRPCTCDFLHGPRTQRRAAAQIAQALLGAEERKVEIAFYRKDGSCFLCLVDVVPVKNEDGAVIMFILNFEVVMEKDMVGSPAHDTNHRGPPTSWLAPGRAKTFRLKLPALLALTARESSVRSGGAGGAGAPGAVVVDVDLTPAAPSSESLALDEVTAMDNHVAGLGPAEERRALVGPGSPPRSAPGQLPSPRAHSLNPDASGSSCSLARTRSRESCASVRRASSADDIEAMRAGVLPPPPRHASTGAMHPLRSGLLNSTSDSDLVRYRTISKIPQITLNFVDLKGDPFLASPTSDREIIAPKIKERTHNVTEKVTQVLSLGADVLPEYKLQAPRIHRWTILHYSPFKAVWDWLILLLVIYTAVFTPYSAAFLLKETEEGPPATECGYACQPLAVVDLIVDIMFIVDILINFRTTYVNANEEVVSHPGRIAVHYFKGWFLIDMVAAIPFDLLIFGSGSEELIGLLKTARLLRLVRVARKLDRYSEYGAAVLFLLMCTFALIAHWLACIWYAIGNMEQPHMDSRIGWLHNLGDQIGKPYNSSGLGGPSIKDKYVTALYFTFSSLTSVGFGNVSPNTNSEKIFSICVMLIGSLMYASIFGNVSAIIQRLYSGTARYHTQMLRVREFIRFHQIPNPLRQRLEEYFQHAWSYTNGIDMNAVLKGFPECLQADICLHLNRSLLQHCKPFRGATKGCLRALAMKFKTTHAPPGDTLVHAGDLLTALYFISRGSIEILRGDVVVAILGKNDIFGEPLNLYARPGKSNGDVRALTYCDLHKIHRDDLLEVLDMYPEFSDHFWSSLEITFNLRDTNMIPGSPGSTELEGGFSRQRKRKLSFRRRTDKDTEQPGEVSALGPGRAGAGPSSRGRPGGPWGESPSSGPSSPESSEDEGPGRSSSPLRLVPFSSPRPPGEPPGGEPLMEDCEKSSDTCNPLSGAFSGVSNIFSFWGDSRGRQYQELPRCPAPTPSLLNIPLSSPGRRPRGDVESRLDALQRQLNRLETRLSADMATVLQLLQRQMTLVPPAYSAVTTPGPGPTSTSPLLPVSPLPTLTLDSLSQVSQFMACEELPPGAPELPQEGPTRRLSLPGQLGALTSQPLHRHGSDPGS
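Note: peak tail current of the secondary pulse compared with the same well before compound.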

SMILES | hERG current change (%, negative = inhibition) at 10uM [%]
CCOc1cc(C)nc(N2CCC(C(=O)Nc3ccccc3OCC)CC2)n1 | 5.62
Cc1ccc(OCCC(=O)OCC(=O)c2c(N)n(C)c(=O)n(C)c2=O)cc1 | -58.3
COC(=O)c1ccc(OC(C)C(=O)c2ccc(C)cc2)cc1 (stereo not drawn) | -21.5
Cc1noc(C)c1-c1nnc(-c2ccc(C(F)(F)F)cc2)o1 | 4.76
CCOC(=O)C1=C(C)N=c2s/c(=C/c3cccc([N+](=O)[O-])c3O)c(=O)n2C1c1ccccc1 (stereo not drawn) | -20.4
Cc1ccc(NC(=O)Cn2c(=O)n(CCC(=O)NC3CCN(Cc4ccccc4)CC3)c(=O)c3ccccc32)cc1 | -1.53
CCOc1ccc(N2CC(C(=O)Nc3ccccc3F)CC2=O)cc1 (stereo not drawn) | -13.5
CN(CC(=O)Nc1ccc(C(N)=O)cc1)CC(=O)Nc1ccccc1Br | 11
O=C(COc1ccccc1)N1CCN(CCN2C(=O)c3cccc4cccc(c34)C2=O)CC1 | -8.43
COc1ccccc1C(=O)Nc1ccnn1C1CCN(C/C=C/c2ccc(F)cc2)CC1 | -76.6
Cc1ccc(CNC(=O)C2CCC(=O)N(CCc3ccc(Cl)cc3)C2)cc1 (stereo not drawn) | -40.2
CC(=O)N1CCN(c2ccccc2NC(=O)c2ccc(Br)o2)CC1 | -54.4
O=C1C=C(c2ccc(F)cc2OCc2ccccc2)C[C@@H](c2ccc(Cl)cc2)C1 | 6.91
COc1cc2nc(N3CCN(C(=O)c4ccco4)CC3)nc(N)c2cc1OC.Cl | -35.9
Cc1ccccc1C(=O)NC1CCN(Cc2nnnn2C2CCCC2)CC1 | 3.85
O=C(NCCCN1CCOCC1)c1csc2c1CCCC2 | -7.57
CC(Oc1cccc(Cl)c1)C(=O)Nc1ccc(S(=O)(=O)NC2=NCCCCC2)cc1 (stereo not drawn) | -22.5
CC(=O)c1ccc(N2Cc3ccccc3C2=NC(=O)c2cccs2)cc1 | -20.6
O=C(c1cc(COc2ccc(F)cc2Cl)on1)N1CCC(c2ccncc2)CC1 | -72.5
CC1CCN(c2nc(CN3CCCCC3)nc3scc(-c4ccccc4)c23)CC1 | -75.5
N#CC1(NC(=O)COc2ccc3oc4ccccc4c3c2)CCCCC1 | 12.1
COC(=O)c1ccccc1NC(=O)CN1CCC(NC(=O)c2ccc(C)cc2)CC1 | 8.67
NCCSc1c(-c2ccccc2)[nH]c2ccccc12 | -12.1
CCOC(=O)C1=NN(c2ccc(F)cc2)C2=NC(C)=C(C(=O)OC)C(c3cccs3)N12 (stereo not drawn) | -2.17
CC1(C)C(=O)C=C[C@]2(C)[C@H]3CC[C@@]4(C)[C@H](c5ccoc5)OC(=O)[C@H]5O[C@]54[C@]3(C)[C@H](O)C[C@@H]12 | 8.63
CCCCn1c(N)c(N(CCOC)C(=O)CSCc2cccc(C)c2)c(=O)[nH]c1=O | 9.08

SMILES | hERG current change (%, negative = inhibition) at 10uM [%]
COc1ccccc1CCNC(=O)C1CCC(=O)N(C2CCCCCC2)C1 (stereo not drawn) | -7.62
COC(=O)c1c(C)nn(-c2ccc(F)c(Cl)c2)c1-c1cc(C)on1 | -4.39
CCCc1cc(=O)[nH]c(SCC(=O)Nc2cc(C)on2)n1 | -70.9
O=C(C1CCC(=O)N(C2CCCC2)C1)N1CCN(c2ccccc2Cl)CC1 (stereo not drawn) | -15.8
COc1ccc(-c2nnc(SCC(=O)c3cccs3)o2)cc1 | -8.4
Cc1nc2scc(-c3ccccc3)c2c(=O)o1 | -12.7
CCOC(=O)C1CCC(CNCc2ccc(Cl)cc2)CC1 (stereo not drawn) | -69.2
Cn1cc(CN2CCC(N3CCNC(=O)CC3)CC2)c(-c2ccccc2F)n1 | 8.43
CCN(CCO)c1nc(N2CCCCC2)c2cnn(C)c2n1 | 3.12
Cc1nnc(SCC(=O)Nc2ccc3c(c2)OCO3)n(N)c1=O | 11.3
Cc1ccc(C2NC(=O)c3c(sc(C)c3C)N2)c(O)c1 (stereo not drawn) | -3.45
O=C(c1ccc2ccccc2c1)N1CCc2ccccc21 | 3.51
O=C(O)CSCC(=O)N1CCN(c2ncnc3scc(-c4ccccc4)c23)CC1 | 25.4
CC(NC(=O)CSc1nc2c(cc1C#N)CN(C)CC2)c1ccccc1 (stereo not drawn) | -20.3
COCCNS(=O)(=O)c1ccc2c(c1)Cc1cc(S(=O)(=O)NCCOC)ccc1-2 | -22.1
CC(C(=O)N(C)C1CCCCC1)N1CCC(C(N)=O)CC1 (stereo not drawn) | 25
CC1CN(c2ccc([N+](=O)[O-])cc2F)CCN1C(=O)c1ccco1 (stereo not drawn) | -62
Cc1ccccc1Cn1c2ccccc2c2cnn(CC(=O)NCCCN3CCOCC3)c(=O)c21 | -18.6
CC/C(=N\O)C(C)(C)/[N+]([O-])=C/c1ccc(Br)cc1 | 5.28
CCOc1ccc2[nH]c3nc(SCC(=O)NC4CCCC4)nnc3c2c1 | 14.1
COc1ccc(CN2C(=O)NC3(CCOc4ccccc43)C2=O)cc1F (stereo not drawn) | -13.4
CCCC(C)C(=O)Nc1ccc(Cl)cn1 (stereo not drawn) | -7.45
COc1cccc(CNC(=O)C2Cc3ccccc3CN2C(C)=O)c1 (stereo not drawn) | 2.81
O=C(NC1CCCN(c2ccc(C(F)(F)F)cn2)C1)c1ccnc(Cl)c1 (stereo not drawn) | -55.5
COc1ccc(C(CNC(=O)COc2ccc(F)cc2Br)N2CCCC2)cc1 (stereo not drawn) | -64.5
